Results published in PubChem BioAssay (EPA / NIEHS).
Results filed as inconclusive are left out. The source made the active and inactive calls. How the source made its calls: active means hit-call score of the fitted dose curve at least 0.9, where 1 is the maximum; inconclusive means response in the unintended direction; inactive means score below 0.9.

What was measured:
[1] = target: Cellular tumor antigen p53 (Homo sapiens) (UniProt P04637); assay: TOX21_p53_BLA_p2_ratio: Tox21 HCT-116 p53 Agonism Beta-lactamase Assay, Ratio, Phase 2 (AID 2283592)
Sequence of Cellular tumor antigen p53 (Homo sapiens) (P04637 whole entry, looked up): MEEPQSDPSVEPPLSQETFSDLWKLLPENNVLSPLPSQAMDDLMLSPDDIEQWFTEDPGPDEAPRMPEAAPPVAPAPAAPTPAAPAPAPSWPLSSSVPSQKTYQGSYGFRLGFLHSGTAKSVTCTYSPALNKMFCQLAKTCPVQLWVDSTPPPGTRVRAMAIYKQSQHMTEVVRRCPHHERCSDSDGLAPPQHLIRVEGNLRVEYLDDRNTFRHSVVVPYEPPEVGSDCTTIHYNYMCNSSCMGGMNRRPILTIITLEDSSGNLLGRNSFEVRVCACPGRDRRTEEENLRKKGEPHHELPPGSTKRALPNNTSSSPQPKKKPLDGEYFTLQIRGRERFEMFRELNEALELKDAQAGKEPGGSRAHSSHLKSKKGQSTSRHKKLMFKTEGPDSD
Summary of the method: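 An inducible beta-lactamase reporter in HCT116 cells signals p53 pathway activation. After 16 h chemical exposure at 37C, cells load CCF4-AM substrate for 2 h at room temperature; activity is the cleaved/uncleaved emission ratio relative to DMSO.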

[2] = target: Cellular tumor antigen p53 (Homo sapiens) (UniProt P04637); assay: TOX21_p53_BLA_p3_ratio: Tox21 HCT-116 p53 Agonism Beta-lactamase Assay, Ratio, Phase 3 (AID 2283596)
Summary of the method: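 HCT116 p53-bla cells (4000/well) given compound in DMSO (217-fold dilution) after 5 h, incubated 16 h at 37C. CCF4-AM substrate 2 h at room temperature; 460/530 nm emission ratio, gain fitted against DMSO.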

[3] = target: Cellular tumor antigen p53 (Homo sapiens) (UniProt P04637); assay: TOX21_p53_BLA_p5_ratio: Tox21 HCT-116 p53 Agonism Beta-lactamase Assay, Ratio, Phase 5 (AID 2283599)
Summary of the method: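 HCT-116 cells carrying a p53-inducible beta-lactamase reporter were seeded at 4000 cells/well and dosed after 5 h with compound in DMSO (217-fold dilution). After 16 h at 37C, CCF4-AM substrate was added for 2 h, and the 460/530 nm emission ratio was scored as gain-of-signal versus DMSO.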

[4] = target: Cellular tumor antigen p53 (Homo sapiens) (UniProt P04637); assay: TOX21_p53_BLA_p4_ratio: Tox21 HCT-116 p53 Agonism Beta-lactamase Assay, Ratio, Phase 4 (AID 2283601)
Summary of the method: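 HCT116 cells carrying an inducible beta-lactamase reporter were plated at 4000 cells/well, rested 5 h, then exposed to compounds in DMSO (217-fold dilution) for 16 h at 37C. CCF4-AM substrate was loaded 2 h at room temperature; 460/530 nm emission ratio scored gain-of-signal versus DMSO.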

[5] = TOX21_p53_BLA_p5_viability: Viability Assessment in the Tox21 HCT-116 p53 Agonism Beta-lactamase Assay, Phase 5 (AID 2283600)
Summary of the method: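 Counter-readout for cytotoxicity: ATP-dependent luminescence from CellTiter-Glo, read in the beta-lactamase wells after 30 min at RT, following a 16 h compound exposure at 37C.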

Measured: outcome

CCCC[N+]1(C)CCCC1
not listed: [5]
inactive: all other assays above

CC(NC(C)(C)C)C(=O)c1cccc(Cl)c1 (stereo unspecified)
not listed: [5]
inactive: all other assays above

S=C=Nc1ccccc1
inactive: [1] | [2] | [5]
